In PubChem BioAssay (NCI):
Compounds without any hit were thinned out: in the full panel of roughly 83,000, 20% have a hit.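 Method: cells in 96-well plates; compound added at one concentration; 48 h incubation; percent growth measured; values under 10 scored active.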 Active and inactive are the calls of the source.

Test system: SK-MEL-2 melanoma
Test: NCI-60 one-dose screen, 48 h (100 = growth as untreated, 0 = no growth, -100 = all killed)
Conditions: 10 µM unless noted

Structure (SMILES)	growth
CCOC(=O)c1c(Nc2ccccc2)nn2c(N)c(C#N)c(-c3ccccc3)nc12	92.2% (inactive)
COC(=O)c1ccc(NC(=S)N2CCc3ccc([N+](=O)[O-])cc3C2)cc1O	122% (inactive)
CCCC(=O)NC(c1cccc(N(C)C)c1)c1cc(C)c2cccnc2c1O (centres undefined)	89.9% (inactive)
COc1cc(/C=C/C(=O)c2cc(OC)c(OC)c(OC)c2)ccc1Oc1nc(NCCO)nc(N2CCOCC2)n1	-3.2% (active)
CS(=O)(=O)c1ccc(-n2cc(/C=C/C(=O)c3ccc(NC(=O)CO[N+](=O)[O-])cc3)c(-c3ccc(Cl)cc3)n2)cc1	94.9% (inactive)
Cc1cc2nc3c4cc(Cl)ccc4n(CC(=O)NCCN(C)C)c3nc2cc1C	112% (inactive)
Cc1cc2nc3c4cc(Cl)ccc4n(CC(=S)NCCN(C)C)c3nc2cc1C	70.7% (inactive)
NS(=O)(=O)c1ccc(Nc2nc(SCC(=O)c3ccc(Cl)cc3)nc3ccccc23)cc1	100% (inactive)
Clc1ccc2oc3c(NCCCN4CCOCC4)c4ccccc4nc3c2c1	56.8% (inactive)
Cc1ccc(/C=C/c2nn3c(-c4ccco4)nnc3s2)cc1C	128% (inactive)
N=C1CC(=O)NN1C(=O)CSc1nc2sc3c(c2c(=O)n1-c1ccc(Cl)cc1)CCCC3	128% (inactive)
O=C(NNc1nc2cc(F)ccc2n2c(CN3CC4(COC4)C3)ccc12)c1cnccn1	49.7% (inactive)
COc1cc2nc(-c3ccc(C)cc3)cc(OCCCNCC3CCCO3)c2cc1OC (centres undefined)	112% (inactive)
CS(=O)(=O)c1ccc(-c2nc3ccccn3c2C=Nc2ccc(Cl)cc2)cc1	107% (inactive)
C#Cc1nc(C2=C(C)C(=O)/C(=N/OC(C)=O)C2)cs1	96.9% (inactive)
CSCCC(C(=O)O)N1C(=O)/C(=C/c2ccc(O)c(O)c2)SC1=S (centres undefined)	133% (inactive)
CC(=NNc1ncnc2ccccc12)c1ccc(S(C)(=O)=O)cc1	112% (inactive)
Nc1c(C(=O)c2ccc(Br)cc2)oc2nc(-c3cnccn3)cc(-c3cccs3)c12	113% (inactive)
COc1cc(-c2nc3ccc(-c4nnc(SCC(=O)Nc5ccc(C(C)=O)cc5)o4)cc3[nH]2)cc(OC)c1OC	115% (inactive)
N#Cc1nc(-c2ccccc2)oc1S(N)(=O)=O	84.9% (inactive)

Structure (SMILES)	growth
O=C(CN1C(=O)/C(=C/c2ccccc2)SC1=S)N1CCOCC1	125% (inactive)
Nc1ncc(-c2ccc3ncnc(N4CCc5cc(F)c(Cl)cc54)c3c2)cc1CO	-63.4% (active)
Cc1ccc(C(=O)Nc2cccc(C(F)(F)F)c2)cc1Nc1nc(-c2cnccn2)nc2c1cnn2C	-4.36% (active)
Clc1ccc2c(NCCCn3ccnc3)c3oc4ccc(Cl)cc4c3nc2c1	113% (inactive)
CN(C)CCCNc1c2ccc(Cl)cc2nc2c1oc1ccc(Cl)cc12	127% (inactive)
O=C(N/N=C/c1ccc[nH]1)c1[nH]c2ccc(Br)cc2c1-c1ccccc1	31.9% (inactive)
C#Cc1nc(C2=C(C)/C(=N/OCc3ccccc3)CC2)cs1	98.7% (inactive)
N#Cc1ccc(C(=O)CSc2nc(Nc3ccc(S(N)(=O)=O)cc3)c3ccccc3n2)cc1	118% (inactive)
C=CCn1c(SCC(=O)c2ccccc2)nnc1-c1c[nH]c2ccccc12	105% (inactive)
Cc1cc(=O)oc2cc(OCCCOc3ccc(/C=C/C(=O)Nc4ccc(Cl)cc4)cc3)ccc12	80.4% (inactive)
O=C(c1ccc(Cl)cc1)C1[C@H](c2ccc(Cl)cc2)[C@@H](c2ccccc2)NC12C(=O)Nc1ccc(Br)cc12 (some centres undefined)	38.7% (inactive)
C[C@@H](Nc1c(C#N)cnc2ccc(-c3cnc(N)nc3)cc12)c1ccccc1	-42.5% (active)
CCN1C(=S)N(CC)C2C1NN=C1SC(c3ccccc3)=CC(=O)N12 (centres undefined)	98.2% (inactive)
CC(C)(O)c1cncc(-c2ccc3ncnc(N4CCc5cc(F)c(Cl)cc54)c3c2)c1	-1.1% (active)
CC(C)(C)Nc1nc2c(OCCc3ccccc3)cccn2c1-c1ccccc1Cl	-76.2% (active)
COc1ccc(/C=N/NC(=O)c2[nH]c3ccc(Br)cc3c2-c2ccccc2)s1	43.9% (inactive)
OC1CCN(CCCOc2c3ccccc3nc3c2oc2ccc(Cl)cc23)CC1	14% (inactive)
Cc1sc2c(c1C)c(=O)nc1c(-c3nc(-c4ccc(F)cc4)no3)n[nH]n12	113% (inactive)
CC(C)(C)Nc1nc2c(OCCc3ccccc3)cccn2c1-c1cccc(F)c1	-81.2% (active)
